The test system of this test is THRa homodimer (NR concentration 90 nM). As to the kind of experiment: PBM binding z-score (relative to random genomic background probes); higher = stronger binding; sequences stand for … in GC…GCGATTGACAGCGTAGAATGAAGG
The gist of the method:
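Antibodies against each partner of ligand-free nuclear receptor dimers (one per run) detected binding on custom Agilent 4×180K protein-binding microarrays after 1 h incubation. The double-stranded probes had 34-nt variable regions carrying direct-repeat seeds, single-nucleotide variants, half-site ablations and random human genomic background sequences. Binding z-scores, from regression-normalized fluorescence, use the random background probes as reference.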
In turn, AGGATGAGGTTATTAAGATCAGGGAATTGCGGTC returned a PBM binding z-score of 1.47.

CCGACTGGGGCATAAGGTTATCATAAGCCAGCCC gave a PBM binding z-score of 0.629. With ACAGACCGGTGATGAAGGTAACTCAGGCTATCAT the figure was -0.0295; with CGAACTAGGACAGAACAGGACAGTGAAGGATGAT, -0.221; with CGTCCAAGGTCACAGGTCAGTGAAGAGATGACGG, 3.28. With CTCGAAAGGTCGGTTGAGGTGTGTATACGGATAA the figure was -0.0744; with CGAACTAGGTCAAGCACAGTGAATCTCCGCACGC, 1.27; with ATAGAAAGGTCGTGAGGTGAGTATACAGAAAGGC, 1.99. With TCAGACAGGTGAGGGTAACTCAGGTACGCAGTCG, the PBM binding z-score turned out to be 0.442. With CCTATTAGTTCACCATAAGGGCAACCGAAGCTCG the figure was 1.73. Turning to AATACAGGGTCACTAGGCCAGAGTTGGTACGAAT, the PBM binding z-score was found to be 1.21.

With CCTACTGGGCCAAAAAGGTCATTCATGCCGATAA, the PBM binding z-score was determined as 0.431. With CAAACTAGGTCAAGGTCAAAATCGGTTTGTGCCA the figure was 3.13; with AGAATGAGGTTATACGTAGATCATGGAAGAAAGT, 0.532; with GCTTACGGGCCAAAGGTTATAGCATGAATAGAAT, -0.515. The sequence TCGAGTTGGTTAGGGGCATTCAGAATGGCGTCGA came in with a PBM binding z-score of 0.169. With TATACAGGGTCAAAGGCGAGAGTACGAATGTCGA the figure was 0.888.

Values taken from the supplement of paper PMC6555819.
